Molecules are shown by their SMILES. For part of these data: Results with a measured potency or affinity are listed apart. Active and inactive are the calls of the source.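 The calls were made as follows, unless noted: active = compound raising the membrane signal above positive-control mean plus 3 SD in both repeats, and a primary screen hit; inactive = the rest.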

The test system of experiment [1] is TRPC4 beta (transient receptor potential cation channel C4), mouse. Put plainly: TRPC4 cation channel opening, retest – cell-based, Fluo4 calcium, HEK293 TRPC4beta/mu-opioid, duplicates, 10 µM, confirmation (AID 2426;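 active = fluorescence ratio normalized to control raised more than 50% in primary screen plus both repeat runs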;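 as to activation: percent rise of integrated ratio over buffer wells lacking compound which define 0%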). Conditions: Fluo4 calcium fluorescence, at 10 µM; active compounds read high.
For experiment [2], the system named is transient receptor potential cation channel C4 beta (TRPC4), mouse. Put plainly: TRPC4 cation channel opening, second retest – cell-based, second round, Fluo4, HEK293 TRPC4beta/mu-opioid, 1 µM, confirmation (AID 2461;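 active = primary screen active and over 50% activation in each of two duplicate runs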;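 as to activation: 0% = wells without test compound as baseline of integrated fluorescence ratio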). Conditions: Fluo4 calcium fluorescence, at 1 µM; active compounds read high.
The subject of experiment [3] is TRPC4 (transient receptor potential cation channel C4 beta), mouse. Put plainly: potentiation of DAMGO EC20 TRPC4 response – cell-based, second round, Fluo-4, HEK293 TRPC4beta/mu-opioid, 1 µM, confirmation (AID 2554;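 active = primary screen hit whose fluorescence ratio, in both repeats, exceeds the weak agonist control mean by 3 SD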). Conditions: DAMGO EC20, Fluo-4 calcium flux, at 1 µM; active compounds read high.
Experiment [4] concerns TRPC4 beta (transient receptor potential cation channel C4), mouse. Briefly: potentiation of DAMGO EC20 TRPC4 response – cell-based, Fluo-4, HEK293 TRPC4beta/mu-opioid, confirmation (AID 2555;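 active = primary screen hit whose calcium fluorescence ratio, in both repeats, exceeds the weak agonist control mean by 3 SD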). Conditions: DAMGO EC20, Fluo-4 calcium flux, at 10 µM; active compounds read high.
Experiment [5] has as its target Short transient receptor potential channel 4 (Mus musculus) (UniProt Q9QUQ5). Put plainly: blockers of DAMGO-evoked TRPC4 calcium flux – cell-based, Fluo4, HEK293 TRPC4beta/mu-opioid, confirmation (AID 2636;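 active = calcium signal cut by more than 3 SD below the full-agonist control yet still positive, in both repeats and the earlier primary screen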). Conditions: at 10 µM; active compounds read high.
Experiment [6] has the same target. Briefly: blockers of DAMGO-evoked TRPC4 calcium flux – cell-based, second round, Fluo4, HEK293 TRPC4beta/mu-opioid, 1 µM, confirmation (AID 2637;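 active = calcium signal ratio cut to more than 3 SD under the fully stimulated control mean yet still positive, in both repeats and the primary screen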). Conditions: at 1 µM; active compounds read high.
Experiment [7] shares this target. Put plainly: potentiation of DAMGO-evoked TRPC4 calcium signal – cell-based, HEK293 TRPC4/mu-opioid, Fluo-4 calcium, EC20 DAMGO, dose response (AID 434941;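 active = earlier screen potentiator hit that boosts the TRPC4 ion channel at some dose, with a dose response; inactive = no potentiation, no dose response, or not a prior hit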;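 also: calcium entry triggered by an EC20 dose of DAMGO at the co-expressed mu-opioid receptor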).
Experiment [8] has the same target. Put plainly: block of DAMGO-driven TRPC4 calcium entry – cell-based, HEK293 TRPC4/mu-opioid, Fluo-4 calcium, dose response (AID 434942;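 active = primary screen inhibitor hit that blocks the TRPC4 channel at some tested dose, yielding a dose curve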).
The target in experiment [9] is Short transient receptor potential channel 6 (Mus musculus) (UniProt Q61143). Briefly: TRPC6 blockade by TRPC4 inhibitor hits – cell-based, HEK293, membrane potential dye, duplicate, selectivity assay for TRPC4 inhibitor project, confirmation (AID 434948;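 active = active in primary screen and both duplicates, each dropping signal beyond three positive-control SD with fluorescence still positive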). Conditions: HEK293 TRPC6, membrane potential dye fluorescence, at 10 µM, stimulated with maximal-effect acetylcholine; active compounds read high.

Experiment [10] has the same target. Put plainly: TRPC6 opening by TRPC4 activator hits – cell-based, HEK293, membrane potential dye, duplicate, selectivity assay for TRPC4 activator project, confirmation (AID 434950;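 active = membrane potential signal rise above negative control mean plus 3 SD in both duplicates, also active in the earlier TRPC4 screen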;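 as to activation: 0% = buffer only wells and 100% = acetylcholine maximal-effect wells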). Conditions: HEK293 TRPC6, membrane potential fluorescence, at 10 µM; activation: active compounds read high; outcome: activation.
Experiment [11] has the same target. Briefly: positive modulators of mouse TRPC6 channel – HEK293 cells, membrane potential dye, duplicate, selectivity assay for TRPC4 potentiator project, confirmation (AID 434952). Conditions: HEK293 TRPC6, membrane potential dye fluorescence, at 10 µM, maximal acetylcholine added after compound; active compounds read high.
Experiment [12] addresses Short transient receptor potential channel 4 (Mus musculus) (UniProt Q9QUQ5). Briefly: calcium flux activators in TRPC4/5HT1a cells, counter-screen for TRPC4 activator project, cell-based, second counter screen, HEK293 TRPC4/5HT1a, Fluo-4 (AID 434977;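 active = calcium signal rise above buffer-control mean plus 5 SD in both duplicates, and also a hit in the primary screen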;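 as to activation: plate controls were assay buffer for no effect and maximal serotonin response for full effect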). Conditions: Fluo-4 calcium flux, at 10 µM; active compounds read high.
Experiment [13] is described as follows: serotonin-gated TRPC4 signal block – cell-based, second counter screen, HEK293 TRPC4/5HT1a, Fluo-4, counter-screen for TRPC4 inhibitor project, confirmation (AID 434978;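 active = primary screen active whose calcium signal fell more than 3 SD beyond the full-serotonin control mean in both duplicate plates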;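 also: serotonin given first at submaximal then at maximal dose after compound preincubation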). Conditions: Fluo-4 calcium flux, at 10 µM, serotonin added to trigger calcium flux; active compounds read high.
Experiment [14] relates to TRPC4 (mouse), co-expressed with 5HT1a in HEK293. Briefly: enhancement of serotonin-evoked TRPC4 response – cell-based, second counter screen, HEK293 TRPC4/5HT1a, Fluo-4, counter-screen for TRPC4 potentiator project, confirmation (AID 434979;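 active = signal rise over 3 SD above mean of control wells given weak agonist, in both repeats and first screen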). Conditions: Fluo-4 calcium flux, at 10 µM, serotonin added at its EC20 dose; active compounds read high.
Experiment [15] in a line: nonspecific calcium rise without TRPC4 – cell-based, HEK293 mu-opioid receptor line, counter-screen for TRPC4 activator project, confirmation (AID 449723;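 active = hit in primary screen, with calcium signal over 5 SD above buffer well mean in both duplicates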;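 also: counter screen cells carry the mu-opioid receptor alone and lack TRPC4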). Conditions: HEK293 mu-opioid cells, Fluo-4 calcium fluorescence, at 10 µM; active compounds read high.
The nature of experiment [16]: nonspecific potentiation of DAMGO calcium response – cell-based, HEK293 mu-opioid receptor line, counter-screen for TRPC4 allosteric potentiator project, confirmation (AID 449724;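 active = calcium signal rise more than 3 SD above the low-dose agonist control mean, in both duplicate plates and the primary screen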;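 also: HEK293 cells carrying mu-opioid receptor only with no TRPC4 channel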). Conditions: HEK293 mu-opioid receptor cells, Fluo-4 calcium flux, at 10 µM, compound added before EC20 DAMGO stimulus; active compounds read high.

Sequence of Short transient receptor potential channel 4 (Mus musculus) (Q9QUQ5 whole entry, looked up): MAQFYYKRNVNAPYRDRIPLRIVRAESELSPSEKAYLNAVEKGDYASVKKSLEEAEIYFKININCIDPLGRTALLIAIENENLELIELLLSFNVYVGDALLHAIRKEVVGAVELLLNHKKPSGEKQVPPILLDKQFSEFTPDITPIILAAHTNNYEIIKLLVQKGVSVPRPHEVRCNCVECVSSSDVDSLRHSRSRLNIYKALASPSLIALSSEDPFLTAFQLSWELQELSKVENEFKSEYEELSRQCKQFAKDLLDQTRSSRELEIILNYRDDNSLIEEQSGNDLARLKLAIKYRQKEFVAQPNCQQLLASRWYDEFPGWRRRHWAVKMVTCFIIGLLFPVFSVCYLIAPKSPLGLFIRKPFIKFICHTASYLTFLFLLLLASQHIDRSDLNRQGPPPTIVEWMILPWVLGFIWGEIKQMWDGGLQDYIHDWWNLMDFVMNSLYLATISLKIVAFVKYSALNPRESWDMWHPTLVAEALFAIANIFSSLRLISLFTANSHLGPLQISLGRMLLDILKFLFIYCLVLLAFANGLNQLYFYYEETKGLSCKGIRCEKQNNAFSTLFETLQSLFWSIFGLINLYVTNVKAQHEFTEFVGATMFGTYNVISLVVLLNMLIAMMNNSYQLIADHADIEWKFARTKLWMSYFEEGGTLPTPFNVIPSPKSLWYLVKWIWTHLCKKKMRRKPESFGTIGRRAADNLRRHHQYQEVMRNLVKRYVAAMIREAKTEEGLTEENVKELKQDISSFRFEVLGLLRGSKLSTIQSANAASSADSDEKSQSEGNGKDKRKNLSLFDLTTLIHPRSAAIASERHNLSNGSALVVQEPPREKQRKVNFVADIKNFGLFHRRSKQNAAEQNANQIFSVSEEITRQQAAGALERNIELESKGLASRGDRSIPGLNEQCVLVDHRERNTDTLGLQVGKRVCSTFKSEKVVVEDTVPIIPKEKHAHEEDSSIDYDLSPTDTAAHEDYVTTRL
Sequence of Short transient receptor potential channel 6 (Mus musculus) (Q61143 whole entry, looked up): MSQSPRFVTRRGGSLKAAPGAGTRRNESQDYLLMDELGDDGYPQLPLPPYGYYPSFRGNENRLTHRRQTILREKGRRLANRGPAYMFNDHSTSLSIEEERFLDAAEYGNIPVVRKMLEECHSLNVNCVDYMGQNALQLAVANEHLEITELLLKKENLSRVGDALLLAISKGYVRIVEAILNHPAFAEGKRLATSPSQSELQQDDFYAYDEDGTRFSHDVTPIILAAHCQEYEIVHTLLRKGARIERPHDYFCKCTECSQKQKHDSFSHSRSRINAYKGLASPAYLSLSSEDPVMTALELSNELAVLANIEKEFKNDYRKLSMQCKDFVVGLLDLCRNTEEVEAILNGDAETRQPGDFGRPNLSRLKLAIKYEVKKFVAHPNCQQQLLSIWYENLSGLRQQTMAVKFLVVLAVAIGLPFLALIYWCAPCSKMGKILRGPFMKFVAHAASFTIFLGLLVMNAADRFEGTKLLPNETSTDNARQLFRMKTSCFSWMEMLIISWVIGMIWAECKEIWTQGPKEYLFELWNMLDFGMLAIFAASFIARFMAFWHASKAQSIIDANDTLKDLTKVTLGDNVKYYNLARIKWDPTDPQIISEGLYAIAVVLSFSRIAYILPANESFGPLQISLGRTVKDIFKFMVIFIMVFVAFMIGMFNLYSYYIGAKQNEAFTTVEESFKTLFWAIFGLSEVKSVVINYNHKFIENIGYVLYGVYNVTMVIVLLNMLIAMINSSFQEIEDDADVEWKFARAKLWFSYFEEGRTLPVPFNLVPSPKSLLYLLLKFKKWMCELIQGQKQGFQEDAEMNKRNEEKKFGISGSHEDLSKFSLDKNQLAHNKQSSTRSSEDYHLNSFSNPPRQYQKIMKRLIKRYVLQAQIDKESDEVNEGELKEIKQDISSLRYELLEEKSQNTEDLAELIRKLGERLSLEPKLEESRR

Turning to `O=C(CNS(=O)(=O)c1ccc2ccccc2c1)NCCc1ccccn1`, in experiment [1], the activation was 110% (active). Moreover, the outcome in [2], in [3], in [4], in experiment [5], in experiment [6] and in [7] was inactive. In addition, the outcome in experiment [8], in experiment [9], in experiment [10], in [11], in experiment [12] and in experiment [13] was inactive. Besides, the result in experiment [14], in experiment [15] and in [16] was inactive.
Regarding `Cc1onc(-c2c(F)cccc2Cl)c1C(=O)N1CCN(c2ncc(Br)cn2)CC1`, the activation in experiment [1] was 109% (active); in experiment [10], 42.5% (active); in [12] it was 37.9% (active). Further, the outcome in experiment [2], in [3], in experiment [4], in experiment [5], in experiment [6] and in experiment [7] was inactive. Besides, the result in experiment [8], in experiment [9], in experiment [11], in [13], in experiment [14] and in experiment [15] was inactive. Also, the result in experiment [16] was inactive.
`CCn1cc(CN2CCC(n3nccc3NC(=O)CCOc3ccccc3)CC2)cn1`: in experiment [1], the activation was 78% (active). The result in experiment [2], in [3], in experiment [4], in experiment [5], in experiment [6] and in [7] was inactive. The outcome in experiment [8], in [9], in [10], in [11], in [12] and in experiment [13] was inactive. In addition, the outcome in [14], in experiment [15] and in experiment [16] was inactive.
Take `Fc1ccc(-c2nnc(CN3CCN(c4ncc(C(F)(F)F)cc4Cl)CC3)o2)cc1`: the activation is 120% (active) in experiment [1], 35.5% (active) in experiment [10] and 23.8% (active) in experiment [12]. Further, the result in experiment [2], in experiment [3], in [4], in experiment [5], in [6] and in experiment [7] was inactive. The result in [8], in experiment [9], in experiment [11], in experiment [13], in [14] and in experiment [15] was inactive. Besides, the result in [16] was inactive.
Turning to `COc1ccc(C(CNC(=O)c2cccc(S(=O)(=O)NCc3ccccc3)c2)N(C)C)cc1` (stereo not given), the activation in [1] was 129% (active); in experiment [2], 61% (active); in experiment [10], 38% (active). Further, the result in experiment [3], in [4], in [5], in experiment [6], in experiment [7] and in experiment [8] was inactive. Also, the compound was classed as inactive in experiment [9], in [11], in experiment [12], in experiment [13], in [14] and in [15]. Further, in experiment [16], the outcome was inactive.
For the compound `O=C(NNC(=S)NC(=O)c1ccccc1Cl)c1cccc([N+](=O)[O-])c1`, the activation in experiment [1] is 120% (active); in experiment [10], 29% (active); in experiment [12], 77.4% (active); in experiment [15], 23% (active). Also, the outcome in [2], in experiment [3], in experiment [4], in experiment [5], in [6] and in [7] was inactive. The outcome in [8], in experiment [9], in experiment [11], in experiment [13], in [14] and in [16] was inactive.
As for `CN(CCc1ccccn1)C(=O)CC1C(=O)NCCN1Cc1ccccc1C(F)(F)F` (stereo not given), the activation in experiment [1] is 178% (active); in experiment [12], 50.4% (active). For the same compound, the outcome in experiment [2], in experiment [3], in experiment [4], in [5], in experiment [6] and in experiment [7] was inactive. Further, the outcome in experiment [8], in [9], in [10], in experiment [11], in experiment [13] and in [14] was inactive. Further, the result in experiment [15] and in [16] was inactive.
For the compound `COc1cc(OC)cc(C(=O)NC2CCCN(Cc3ccc(Cl)cc3)C2)c1` (stereo not given), the activation in experiment [1] is 111% (active); in [10] it was 44.5% (active); in experiment [12] it was 31.6% (active). The result in experiment [2], in experiment [3], in experiment [4], in [5], in experiment [6] and in [7] was inactive. The result in experiment [8], in experiment [9], in [11], in [13], in experiment [14] and in experiment [15] was inactive. The outcome in [16] was inactive.
Take `Cc1ccn2cc(CCNC(=O)C3CC=CCC3C(=O)O)nc2c1` (stereo not given): the activation in experiment [1] is 135% (active); in experiment [12] it was 59.9% (active). Moreover, the outcome in [2], in experiment [3], in [4], in experiment [5], in experiment [6] and in experiment [7] was inactive. The outcome in experiment [8], in [9], in experiment [10], in experiment [11], in experiment [13] and in [14] was inactive. Moreover, the result in [15] and in [16] was inactive.
In the case of `c1ccc(Nc2nc(Nc3ccccc3)nc(N3CCNCC3)n2)cc1`, the figures for the activation in [1], in [10] and in experiment [12] were 159% (active), 35.5% (active) and 56.1% (active), respectively. The result in experiment [2], in experiment [3], in experiment [4], in experiment [5], in experiment [6] and in experiment [7] was inactive. The outcome in [8], in experiment [9], in experiment [11], in [13], in experiment [14] and in [15] was inactive. Also, the result in experiment [16] was inactive.
In the case of `Cn1c(-c2cccc3ccccc23)n[nH]c1=S`, the results for the activation in experiment [1], in experiment [2] and in experiment [12] were 117% (active), 97% (active) and 30.5% (active), respectively. Further, the outcome in [3], in [4], in experiment [5], in experiment [6], in [7] and in experiment [8] was inactive. The call in experiment [9], in [10], in experiment [11], in [13], in experiment [14] and in [15] was inactive. The result in [16] was inactive.
Take `Cc1ccc2oc(=O)c3cnn(CC(=O)NC4CCN(Cc5ccccc5)CC4)c3c2c1`: in [1], the activation is 68% (active). Further, the outcome in experiment [2], in experiment [3], in experiment [4], in [5], in experiment [6] and in [7] was inactive. For the same compound, the result in experiment [8], in [9], in experiment [10], in experiment [11], in experiment [12] and in experiment [13] was inactive. Besides, the result in [14], in experiment [15] and in experiment [16] was inactive.
As to `CCOC(=O)C1(CC2CCCCO2)CCN(Cc2c(C)cc(C)cc2-n2cccn2)CC1` (stereo not given), the activation is 75% (active) in [1], 103% (active) in experiment [2] and 62.5% (active) in experiment [10]. For the same compound, the outcome in experiment [3], in experiment [4], in [5], in [6], in experiment [7] and in [8] was inactive. For the same compound, the compound was called inactive in experiment [9], in experiment [11], in experiment [12], in [13], in experiment [14] and in experiment [15]. In experiment [16], the result was inactive.
Regarding `CCOC(=O)C1(CCOc2ccccc2)CCN(Cc2ccc3c(c2)OCCO3)CC1`, the outcome in experiment [1], in experiment [2], in experiment [3], in experiment [4], in experiment [5] and in [6] was inactive. Further, the result in experiment [7], in experiment [8], in experiment [9], in experiment [11], in experiment [12] and in experiment [13] was inactive. Moreover, the outcome in [14], in [15] and in experiment [16] was inactive. Moreover, in experiment [10], the activation is 74.5% (active).
Take `CNCCCOc1ccc2c(c1)CCC2`: the figures for the activation in experiment [1], in experiment [10] and in experiment [12] were 75% (active), 57% (active) and 16.2% (active), respectively. For the same compound, the outcome in [2], in [5], in experiment [6], in experiment [7], in [8] and in [9] was inactive. Moreover, the result in [11], in experiment [13], in experiment [14], in experiment [15] and in [16] was inactive. Further, the values for the potentiation in [3] and in experiment [4] were 24% (active) and 29% (active), respectively.

Values taken from PubChem BioAssay.
